Data taken from PubChem BioAssay (Tox21).
Results filed as inconclusive are left out. A structure can be active in one record and inactive in another. Active and inactive are the calls of the source. Unless noted, calls follow the shape of the dose curve; as a rule, active = well fitted curve in the direction sought with a large enough effect in the repeat runs; inconclusive = weak or mixed curves; inactive = no such curve, though single readings can be large; an effect the other way counts as inactive or inconclusive.

Legend:
[1] = biological target: Thyrotropin receptor (Homo sapiens) (UniProt P16473); test: qHTS assay to identify small molecule agonists of the thyroid stimulating hormone receptor (TSHR) signaling pathway (AID 1224843; calls by dose curve; also: nearly all actives have a fitted effect of over 45% in size)
Sequence of Thyrotropin receptor (Homo sapiens) (P16473 whole entry, looked up): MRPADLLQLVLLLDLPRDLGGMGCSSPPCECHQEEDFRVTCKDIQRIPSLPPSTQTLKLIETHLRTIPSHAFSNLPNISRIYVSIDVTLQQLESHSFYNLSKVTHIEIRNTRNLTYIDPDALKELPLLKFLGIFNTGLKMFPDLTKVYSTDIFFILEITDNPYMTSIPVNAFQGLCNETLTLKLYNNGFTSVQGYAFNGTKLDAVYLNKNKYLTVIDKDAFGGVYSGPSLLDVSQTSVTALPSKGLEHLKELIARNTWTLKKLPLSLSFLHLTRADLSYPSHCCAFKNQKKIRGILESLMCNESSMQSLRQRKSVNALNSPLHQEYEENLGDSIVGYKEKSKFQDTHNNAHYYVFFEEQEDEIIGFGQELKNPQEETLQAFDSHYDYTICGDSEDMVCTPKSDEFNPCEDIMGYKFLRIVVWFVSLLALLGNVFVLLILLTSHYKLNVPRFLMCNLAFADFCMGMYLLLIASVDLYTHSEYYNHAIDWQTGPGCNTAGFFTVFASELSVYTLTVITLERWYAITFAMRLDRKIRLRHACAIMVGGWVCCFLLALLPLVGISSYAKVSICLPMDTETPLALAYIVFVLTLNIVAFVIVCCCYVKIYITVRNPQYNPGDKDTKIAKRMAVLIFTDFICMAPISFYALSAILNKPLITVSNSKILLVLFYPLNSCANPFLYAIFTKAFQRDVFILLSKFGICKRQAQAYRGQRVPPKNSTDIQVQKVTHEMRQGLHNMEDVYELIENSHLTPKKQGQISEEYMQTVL
Outline: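 Agonist activity read as cAMP rise via d2/cryptate HTRF competition, 1 h room-temperature detection, in HEK293 cells expressing TSHR. Fifteen-point titrations, each run in triplicate, with a 30 min room-temperature incubation beforehand.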

[2] = qHTS assay to identify small molecule agonists of H2AX (AID 1224845; active = well fitted activation curve with a large enough effect in the signal ratio in the repeat runs, not every such curve was filed as active; the % refers to the signal ratio)
Outline: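 Phospho-H2AX Ser139 measured by HTRF (ex 320 nm; em 665 and 620 nm) after 24 hr antibody incubation. Compounds, 15 concentrations, 0.76% DMSO, were applied to CHO-K1 cells for 3hr at 37C before lysis.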

[3] = qHTS assay to identify small molecule agonists of the hypoxia (HIF-1) signaling pathway (AID 1224846; active = well fitted activation curve with a large enough effect in the signal ratio in the repeat runs, not every such curve was filed as active; the % refers to the signal ratio)
Outline: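 Reporter induction in HRE-bla ME-180 cells is taken as agonism: cells sit 5 hrs after plating, receive compounds or DMSO only, incubate 17 hrs at 37C under 5% CO2, and are loaded with CCF4-AM for beta-lactamase FRET measurement.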

[4] = qHTS assay to identify small molecule agonists of H2AX - cell viability counter screen (AID 1224847; calls by dose curve; also: nearly all actives have a fitted effect of over 30% in size; also: potency is read from the fitted curve at half-maximal effect)
Outline: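 Quantitative HTS viability measurement: CHO-K1 wild-type cells in serum (10% FBS) medium, short 3 hr drug exposure at 37C with 0.76% DMSO, CellTiter-Glo luminescent detection.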

[5] = qHTS RealTime-Glo MT Cell Viability Assay in HepG2 cells - 24 hour (AID 1224867); also: nearly all actives have a fitted effect of over 50% in size
Outline: (§1)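 Compound treatment began 5 h after plating HepG2 cells (600/well) with NanoLuc luciferase and prosubstrate. Plates stayed at 37 C for 40 h; luminescence was captured at six time points, 0 h through 40 h.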

[6] = qHTS RealTime-Glo MT Cell Viability Assay in HEK293 cells - 32 hour (AID 1224868); also: nearly all actives have a fitted effect of over 50% in size; also: potency is read from the fitted curve at half-maximal effect
Outline: (§2)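 Quantitative high-throughput screen of the Tox21 10K library in HEK293: cells and RealTime-Glo reagents plated together, compound added at 5 h, luminescence monitored through 40 h at 37 C.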

[7] = A CellTox Green Cytotoxicity Assay to monitor cytotoxicity in HEK293 cells - 0 hour (AID 1224869); also: nearly all actives have a fitted effect of over 50% in size
Outline: (§3)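 Tox21 screen in HEK293: membrane-impermeant cyanine dye fluoresces on binding dead-cell DNA; compound pinned 5 h post-seeding, plates held at 37 C, signal read repeatedly through 40 h.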

[8] = qHTS RealTime-Glo MT Cell Viability Assay in HepG2 cells - 40 hour (AID 1224870); also: nearly all actives have a fitted effect of over 50% in size
Outline: (§4)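 Real-time viability: cells seeded at 600 per well together with NanoLuc and cell-permeant prosubstrate, compounds added after 5 h incubation. Luminescence tracked at 0, 8, 16, 24, 32 and 40 h of exposure.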

[9] = A CellTox Green Cytotoxicity Assay to monitor cytotoxicity in HEK293 cells - 40 hour (AID 1224871); also: nearly all actives have a fitted effect of over 45% in size
Outline: as §3

[10] = qHTS RealTime-Glo MT Cell Viability Assay in HEK293 cells - 16 hour (AID 1224872); also: nearly all actives have a fitted effect of over 50% in size; also: potency is read from the fitted curve at half-maximal effect
Outline: as §2

[11] = qHTS RealTime-Glo MT Cell Viability Assay in HepG2 cells - 8 hour (AID 1224873); also: nearly all actives have a fitted effect of over 55% in size
Outline: as §4

[12] = qHTS RealTime-Glo MT Cell Viability Assay in HEK293 cells - 40 hour (AID 1224874); details: RealTime-Glo luminescence; max response: stronger effect = lower value; also: nearly all actives have a fitted effect of over 50% in size; also: potency is read from the fitted curve at half-maximal effect
Outline: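 HEK293 + NanoLuc + prosubstrate, 600 cells/well; 5 h, 37 C/5% CO2; compound 23 nL in DMSO by pintool; 37 C; luminescence read at 0, 8, 16, 24, 32 and 40 h time points.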

[13] = A CellTox Green Cytotoxicity Assay to monitor cytotoxicity in HEK293 cells - 24 hour (AID 1224875); also: nearly all actives have a fitted effect of over 45% in size
Outline: as §3

[14] = A CellTox Green Cytotoxicity Assay to monitor cytotoxicity in HepG2 cells - 16 hour (AID 1224876); also: nearly all actives have a fitted effect of over 45% in size
Outline: (§5)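 Measurements at 0, 8, 16, 24, 32 and 40 h of treatment captured CellTox Green fluorescence in HepG2 cells that had been co-plated with reagent and preincubated 5 h at 37 C/5% CO2.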

[15] = qHTS RealTime-Glo MT Cell Viability Assay in HepG2 cells - 32 hour (AID 1224877); also: nearly all actives have a fitted effect of over 55% in size
Outline: as §1

[16] = A CellTox Green Cytotoxicity Assay to monitor cytotoxicity in HepG2 cells - 24 hour (AID 1224878); also: nearly all actives have a fitted effect of over 45% in size
Outline: as §5

[17] = A CellTox Green Cytotoxicity Assay to monitor cytotoxicity in HepG2 cells - 40 hour (AID 1224879); also: nearly all actives have a fitted effect of over 40% in size
Outline: as §5

[18] = qHTS assay to identify small molecule antagonists of the estrogen related receptor (ERR) signaling pathway from Tox21 library (AID 1224848); also: nearly all actives have a fitted effect of over 50% in size
Outline: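 Luciferase luminescence (ONE-Glo, 30 min room temperature) was the read-out. Cells of the NTP-supplied ERR line, 2,000 per well, were given 6 h at 37 C before compound addition in DMSO and 18 h exposure at 37 C.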

[19] = qHTS assay to identify small molecule agonists of the estrogen related receptor (ERR) signaling pathway from Tox21 library (AID 1224849; calls by dose curve; also: nearly all actives have a fitted effect of over 15% in size); details: ERR reporter cell line, ONE-Glo luciferase, 18 h; at 92.4 µM (top of the series) unless noted
Outline: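 Tox21 compounds tested for ERR agonism in an NTP reporter cell line: 18 h treatment at 37 C, then ONE-Glo luminescence.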

[20] = qHTS assay to identify small molecule agonists of the hypoxia (HIF-1) signaling pathway - cell viability counter screen (AID 1224844; calls by dose curve; also: nearly all actives have a fitted effect of over 50% in size)
Outline: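 HRE-bla ME-180; 0.5% dFBS; cpd 17 h, 37C, 5% CO2; CellTiter-Glo lum., 30 min RT, post-FRET read, same wells.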
% is scaled to controls: 0 for no effect and ±100 for the full control effect.

Cc1cc(OC(=O)N(C)C)nn1C(=O)N(C)C
inactive: Potency [1] | outcome [2] | outcome [3] | Potency [4] | Potency [5] | Potency [6] | outcome [7] | Potency [8] | Potency [9] | Potency [10] | outcome [11] | max response [12] 2% | Potency [13] | Potency [14] | Potency [15] | Potency [16] | Potency [17]

C(COCC1CO1)OCC1CO1 (configuration not stated)
inactive: Potency [1] | outcome [2] | outcome [3] | Potency [4] | Potency [18] | activity change, positive = activation [19] 0.301% | Potency [5] | outcome [7] | Potency [8] | Potency [9] | Potency [10] | Potency [13] | Potency [15] | Potency [17]

C1CN2CCC1CC2
inactive: Potency [1] | outcome [2] | outcome [3] | Potency [4] | Potency [5] | Potency [6] | outcome [7] | Potency [8] | Potency [9] | Potency [10] | outcome [11] | max response [12] 0.665% | Potency [13] | Potency [14] | Potency [15] | Potency [16] | Potency [17]

CNC(=O)Oc1cc(C)c(N(C)C)c(C)c1
inactive: Potency [20] | outcome [2] | outcome [3] | Potency [4] | Potency [18] | activity change, positive = activation [19] 4.59% | Potency [5] | Potency [6] | outcome [7] | Potency [8] | Potency [9] | Potency [10] | outcome [11] | max response [12] -10.9% | Potency [13] | Potency [14] | Potency [15] | Potency [16] | Potency [17]

CC[C@H](N)c1ccccc1
inactive: Potency [1] | outcome [2] | outcome [3] | Potency [4] | Potency [5] | Potency [6] | outcome [7] | Potency [8] | Potency [9] | Potency [10] | outcome [11] | max response [12] 5.02% | Potency [13] | Potency [14] | Potency [15] | Potency [16] | Potency [17]

COC[C@@H](NC(C)=O)C(=O)NCc1ccccc1
inactive: Potency [1] | outcome [2] | outcome [3] | Potency [4] | Potency [18] | Potency [5] | Potency [6] | outcome [7] | Potency [8] | Potency [9] | outcome [11] | max response [12] 5.22% | Potency [13] | Potency [14] | Potency [15] | Potency [16] | Potency [17]

O=C(Cl)c1ccccc1
inactive: Potency [1] | outcome [2] | outcome [3] | Potency [4] | Potency [18] | Potency [5] | Potency [6] | outcome [7] | Potency [8] | Potency [9] | Potency [10] | outcome [11] | Potency [13] | Potency [14] | Potency [15] | Potency [16] | Potency [17]

C=C(C)[C@H]1CN[C@H](C(=O)O)[C@H]1CC(=O)O
inactive: Potency [1] | outcome [2] | Potency [4] | Potency [6] | outcome [7] | Potency [8] | Potency [9] | Potency [10] | outcome [11] | max response [12] 0.763% | Potency [13] | Potency [15] | Potency [16] | Potency [17]

BrCCc1ccccc1
inactive: Potency [20] | outcome [2] | outcome [3] | Potency [4] | Potency [18] | activity change, positive = activation [19] 0.561% | Potency [5] | Potency [6] | outcome [7] | Potency [8] | Potency [9] | Potency [10] | outcome [11] | max response [12] -1.95% | Potency [13] | Potency [14] | Potency [16] | Potency [17]

CCN(CCO)CCn1c(Cc2ccccc2)nc2c1c(=O)n(C)c(=O)n2C
inactive: Potency [1] | outcome [2] | outcome [3] | Potency [4] | Potency [18] | activity change, positive = activation [19] -1.48% [at 42.5 µM] | Potency [5] | Potency [6] | outcome [7] | Potency [8] | Potency [9] | outcome [11] | Potency [13] | Potency [15] | Potency [16] | Potency [17]

O=C(O)C(F)(F)C(F)(F)C(F)(F)C(F)(F)C(F)(F)C(F)(F)F
inactive: Potency [1] | outcome [2] | outcome [3] | Potency [4] | Potency [6] | outcome [7] | Potency [8] | Potency [9] | Potency [10] | outcome [11] | max response [12] -16.5% | Potency [13] | Potency [14] | Potency [15] | Potency [17]

O=C/C=C/c1ccco1
inactive: Potency [20] | outcome [2] | outcome [3] | Potency [4] | Potency [5] | Potency [6] | outcome [7] | Potency [8] | Potency [9] | Potency [10] | Potency [13] | Potency [14] | Potency [15] | Potency [16] | Potency [17]

C[C@H]1CCCC(=O)CCC/C=C/c2cc(O)cc(O)c2C(=O)O1
inactive: Potency [20] | outcome [2] | outcome [3] | Potency [5] | outcome [7] | Potency [8] | Potency [9] | outcome [11] | Potency [13] | Potency [14] | Potency [15] | Potency [16]
active: Potency [6] 21.1 µM | Potency [10] 37.5 µM | Potency [12] 21.1 µM
86.5 µM (active) and inactive: Potency [4]
